Bioassay records from PubChem BioAssay.
KCNQ2 inh: blocks the rat KCNQ2 potassium channel. B-score at 10 µM. CHO-K1 KCNQ2, FluxOR thallium flux, 20 min; active compounds read low. O88943. AID 2156. hit rate 1.1% among 310,000;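 active means fluorescence ratio B-score at most minus 3 library SDs, with starting brightness B-score within 2 library SDs, cut at about -5.5 in these data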
KCNQ2 enhance: KCNQ2 (rat) channel potentiation; B-score at 10 µM; O88943; AID 2239; CHO-K1 KCNQ2, FluxOR thallium flux fluorescence; active compounds read high; hit rate 0.54% among 310,000;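 active means fluorescence ratio B-score at least 3 SD of library B-scores, with initial fluorescence B-score within 3 of them, cut at about 5.3 in these data; same plate scores as AID 2156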;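 further: B-score of peak minus minimum over baseline fluorescence ratio after K+ and Tl+ stimulus; positive B-score means potentiation of KCNQ2 with more thallium influx and brighter signal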
The depositor's hits bear a star; i = inactive; . = no result given. Compounds with a hit are over-represented: about 1.6% of the library has one in this group of screens.

SMILES	KCNQ2 inh	KCNQ2 enhance
Cc1cccc(OCC(=O)Nc2ccc(C(=O)Nc3ccccc3C(=O)O)cc2)c1C	i	.
Cc1ccc(Cl)cc1NC(=O)C1C2CCC(O2)C1C(=O)O (stereo unspecified)	i	.
O=C1NN(c2ccccc2)C(=O)/C1=C\c1coc2ccc(O)cc2c1=O	-5.7*	-5.7
COc1ccc(Cl)cc1NC(=O)NCC1CCN(Cc2cc(C)ccc2C)CC1	i	.
COc1cccc(CNC(=O)c2ccccc2SCC(=O)N2CCCC2)c1	i	.
CC(=N\NC(=O)c1ccccc1)/C(=N/O)C(=O)Nc1ccccc1	i	.
CN(CCOc1ccccc1)CC(=O)Nc1cccc(Br)c1	-6.3*	-6.3
Cc1ccc(C)c(NC(=O)CSc2nnc(CSc3nc(C)cc(C)n3)n2Cc2ccco2)c1	i	.
O=c1cc(CN2CCN(C/C=C/c3ccccc3)CC2)c2cc(O)c(-c3ccccc3)cc2o1	i	0.92
COc1ccc(Nc2c3c(nc4ccccc24)CCCC3)cc1OC	i	1.4
CCOc1ccccc1N1CC(C(=O)N(C)Cc2cccnc2)CC1=O (stereo unspecified)	i	0.05
Cc1ccc2nc3c(cc2c1)c(NC(=O)c1ccccn1)nn3CC(C)C	-7.5*	-7.5
CN1C(=O)CSC1=NC12CC3CC(CC(C3)C1)C2	i	.
CCC1(C)Cc2ccccc2-c2[nH]c(=S)[nH]c(=O)c21 (stereo unspecified)	i	1.2
COc1ccc(Cn2nnnc2C(c2cc3cc(C)ccc3[nH]c2=O)N2CCN(C)CC2)cc1 (stereo unspecified)	i	.
CC(Oc1ncnc2ccccc12)C(=O)Nc1cccc(S(=O)(=O)N2CCOCC2)c1 (stereo unspecified)	i	1.3
O=C(c1cc(-c2ccc(Cl)cc2)n[nH]1)N1CCc2ccccc2C1	i	0.53
O=[N+]([O-])c1ccc2ccn(C3OCC(O)C(O)C3O)c2c1 (stereo unspecified)	i	.
C=CCn1c(SCc2csc(C)n2)nc2sc3c(c2c1=O)CCCCC3	-8.1*	-8.1
CCN(CC(=O)Nc1cc(S(=O)(=O)N2CCOCC2)ccc1C)Cc1ccccc1	i	0.35
COc1ccccc1NC(=O)CN(Cc1ccco1)C(=O)c1cc2ccccc2o1	-7.6*	-7.6
COC(=O)c1ccc(-n2c(C)ccc2-c2ccccc2)cc1	-6.6*	-6.6
Cn1c(SCC(=O)Nc2ccc(Cl)cc2F)nnc1-c1ccco1	-5.8*	-5.8
CCOC(=O)CC1(NC(=O)c2cc(COc3cccc(OC)c3)on2)CCCCC1	-7*	-7
COc1ccccc1Nc1nc(N)nc(CN2CCCCC2)n1	i	.
SMILES	KCNQ2 inh	KCNQ2 enhance
CC(=O)N1CCOc2ccc(S(=O)(=O)NCc3ccccc3Cl)cc21	i	.
COc1ccc(CNC(=O)CCC(=O)Nc2nnc(CC(C)C)s2)cc1	i	0.17
CCC(=O)n1nc(NCc2ccccc2OC)nc1NCc1ccccc1OC	-7.3*	-7.3
COc1ccc(CN(C)C(=O)C2CCN(C(=O)Nc3ccccc3)CC2)cc1	i	.
CCCCn1c(N)c(N(CC(C)C)C(=O)c2ccc(S(=O)(=O)N3CCC(C)CC3)cc2)c(=O)[nH]c1=O	i	.
CS(=O)(=O)N1CCN(c2ccccc2NC(=O)c2cccc3ccccc23)CC1	i	.
CCN(C(=O)COC(=O)CNC(=O)c1ccc(C)s1)c1ccccc1	i	.
COc1ccc(C(CNC(=O)COc2cc(C)c(Cl)c(C)c2)N2CCCCC2)cc1 (stereo unspecified)	-6*	-6
CCCS(=O)(=O)c1c(S(=O)(=O)CCC)c2ccc(C(N)=O)cn2c1C(=O)c1ccc(OC)cc1	i	.
CCOc1ccccc1Nc1cc(C)c2cccc(C)c2n1	-5.8*	-5.8
Cc1cc(C)nc(NCC(O)COc2ccccc2C)n1 (stereo unspecified)	-5.9*	-5.9
Cc1onc(-c2ccc3c(c2)OCO3)c1-c1ccc2[nH]ccc2c1	-7.9*	-7.9
COc1ccc(N2CCN(CCCNC(=O)C(=O)c3c(C)n(C)c4ccccc34)CC2)cc1	i	.
CC1=C(/C=C/C(=O)O)C(C)(C)CCC1	i	0.54
O=C(CCCN1CCOCC1)c1ccc2c(c1)OCCO2	i	0.39
CC(CC(=O)Nc1ccc2c(c1)OCCO2)c1ccccc1 (stereo unspecified)	i	1.7
N#C/C(=N\Nc1ccc(F)cc1)C(=O)C1CC1	i	2
Cc1cc(C)c2[nH]c(=O)c(C(c3nnnn3CC3CCCO3)N3CCCC(C)C3)cc2c1 (stereo unspecified)	-5.6*	-5.6
COc1ccc(-c2oc3c(CC=C(C)C)c(O[C@@H]4O[C@H](CO)[C@@H](O)[C@H](O)[C@H]4O)cc(O)c3c(=O)c2O[C@@H]2O[C@@H](C)[C@H](O)[C@@H](O)[C@H]2O)cc1	i	.
Cc1ccc(N2CCN(/N=C/c3sccc3C)CC2)cc1	i	.
COc1ccc(CNc2nc(NCc3ccc(OC)cc3)n(C(C)=O)n2)cc1	i	.
O=C(c1cc2ccccc2[nH]1)N(Cc1cccnc1)CC1CCCN(C2CCCCC2)C1 (stereo unspecified)	i	.
